Results filed as inconclusive are left out. Active and inactive are the calls of the source. Rule for the calls: active = hit-call score of the fitted dose curve at least 0.9, where 1 is the maximum; inconclusive = response in the unintended direction; inactive = score below 0.9.
The compounds below were run against Cellular tumor antigen p53 (Homo sapiens) (UniProt P04637) (assay: TOX21_p53_BLA_p4_ratio: Tox21 HCT-116 p53 Agonism Beta-lactamase Assay, Ratio, Phase 4 (AID 2283601)).
From the text: TOX21_p53_BLA_p4 is a cell-based, single-readout assay that uses HCT116, a human intestinal cell line, […] in a 1536-well plate.TOX21_p53_BLA_p4_ratio is an assay readout measuring reporter gene via receptor activity and designed using inducible reporter (beta lactamase induction) detected with GAL4 b-lactamase reporter gene. The signal is derived from the ratio of cleaved (ch2) to uncleaved (ch1)reporter gene substrate used as the measure of target activity.Data from the assay component TOX21_p53_BLA_p4_ratio was analyzed into 1 assay endpoint. This assay endpoint, TOX21_p53_BLA_p4_ratio, was analyzed in the positive analysis fitting direction relative to DMSO as the negative control and baseline of activity. Using a type of inducible reporter, gain-of-signal activity can be used to understand changes in the reporter gene as they relate to the gene TP53. Furthermore, this assay endpoint can be referred to as a primary readout, because this assay has produced multiple assay endpoints where this ratio serves a reporter gene function to understand target activity. To generalize the intended target to other relatable targets, this assay endpoint is annotated to the DNA binding intended target family, where the subfamily is tumor suppressor.
Thawing Method: Place 14 mL of pre-warmed thaw medium into a 15 mL of conical tub. Remove the vial of cells to be thawed from liquid nitrogen and thaw rapidly by placing at 37C in a water bath with gentle agitation for 1-2 minutes. Decontaminate the vial by wiping with 70% ethanol before opening in a biological safety cabinet. Transfer the vial contents drop-wise into 14 mL of thaw medium in a sterile 15-mL conical tub. Centrifuge cells at 900 rpm for 4 minutes and resuspend in thaw medium. Transfer contents to the T75 tissue culture flask containing Thaw Medium and place flask in a humidified 37C/5% CO2 incubator. Switch to growth medium at first passage.Propagation Method: Aspirate medium, rinse once in DPBS, add 0.25% Trypsin/EDTA and swirl to coat the cell evenly. Add an equal volume of Growth Medium to inactivate Trypsin after 2-3 minutes incubation at 37C. Centrifuge cells at 900 rpm for 4 minutes and resuspend in growth medium. Cell should be passage or fed at least twice a week.Assay Protocol: Harvest cells from culture in growth medium and resuspend in assay medium. 2.2 Dispense 4000 cells/5 uL/well into 1536-well black/clear bottom plates using a Multidrop dispenser. After the cells were incubated at 37C for 5 hours, 23 nL of compounds dissolved in DMSO were transferred to the assay plate by a PinTool resulting in a 217-fold dilution. Incubate the plates for 16 hours at 37C, 5% CO2. Add 1 uL of 6X LiveBLAzer FRET B/G (CCF4-AM) Substrate Mixture to each well using a BioRAPTR dispenser and incubate the plates at room temperature for 2 hours. Measure fluorescence intensity at 460 and 530 nm emission and 405 nm excitation by an Envision detector. Data is expressed as the ratio of 460nm/530nm emissions. Add 4 uL of Cell-titer Glo to each well using BioRAPTR and incubate the plates at room temperature for 2 hours. Measure fluorescence intensity by a VewLux plate reader.

Sequence of Cellular tumor antigen p53 (Homo sapiens) (P04637 whole entry, looked up, the tested form may be a part): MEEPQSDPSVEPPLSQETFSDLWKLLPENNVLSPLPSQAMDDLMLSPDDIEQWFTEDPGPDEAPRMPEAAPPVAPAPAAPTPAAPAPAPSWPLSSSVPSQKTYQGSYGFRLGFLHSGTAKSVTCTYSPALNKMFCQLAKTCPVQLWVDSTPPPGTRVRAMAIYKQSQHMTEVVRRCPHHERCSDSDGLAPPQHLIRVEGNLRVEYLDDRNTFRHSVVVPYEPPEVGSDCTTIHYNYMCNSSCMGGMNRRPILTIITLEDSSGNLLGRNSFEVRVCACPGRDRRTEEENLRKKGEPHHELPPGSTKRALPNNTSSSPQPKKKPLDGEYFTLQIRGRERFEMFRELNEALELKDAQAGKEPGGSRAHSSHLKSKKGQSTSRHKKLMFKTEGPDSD

Row | SMILES | outcome | AC50
1 | Oc1c(Br)c(Br)c(Br)c(Br)c1Br | inactive | 
2 | O=c1ccc2cc(O[C@@H]3O[C@H](CO)[C@@H](O)[C@H](O)[C@H]3O)c(O)cc2o1 |  | 10.9 µM (active)
3 | CCCCNCC(O)c1ccc(O)cc1 (stereo not given) | inactive | 
4 | CN(C)C(=O)Oc1cc(OC(=O)N(C)C)cc(C(O)CNC(C)(C)C)c1 (stereo not given) | inactive | 
5 | Cc1cc(C(C)(C)c2cc(C)c(O)c(C)c2)cc(C)c1O |  | 74.3 µM (active)
6 | CC(C)NC(C)Cc1ccc(I)cc1 (stereo not given) | inactive | 
7 | CCOC(=O)c1cn2nc(OP(=S)(OCC)OCC)cc2nc1C | inactive | 
8 | O=C(CCl)c1ccccc1 | inactive | 
9 | O=P1(N(CCCl)CCCl)NC(OO)CCO1 (stereo not given) | inactive | 
10 | Cl/C=C\Cl | inactive | 
11 | CN1C(=O)[C@@H](NC(=O)c2cc3ccccc3[nH]2)N=C(c2ccccc2)c2ccccc21 | inactive | 
12 | COC(=O)[C@H]1[C@@H](OC(=O)c2ccccc2)C[C@@H]2CC[C@H]1N2C | inactive | 
13 | c1cc[n+]2c(c1)-c1cccc[n+]1CC2 | inactive | 
14 | CCOC(=O)NC(=S)Nc1ccccc1NC(=S)NC(=O)OCC |  | 64 µM (active)
15 | Cn1c(N)nc2c3cccnc3ccc21 | inactive | 
16 | CCC(C(N)=O)N1CCCC1=O (stereo not given) | inactive | 
17 | Nc1ccc(Cl)c(Cl)c1 | inactive | 
18 | C=C(Cl)CCl | inactive | 
19 | CCCCCCCCCCCCCCCCCCn1cc[n+](C)c1 | inactive | 
20 | O=[Se]=O |  | 4.23 µM (active)

Row | SMILES | outcome | AC50
21 | CCCCCCI | inactive | 
22 | CC(=O)C(C)(C)C | inactive | 
23 | CCC(C)Cl (stereo not given) | inactive | 
24 | COc1cc(CC(C)N)cc2c1OCO2 (stereo not given) | inactive | 
25 | Oc1ccc2c3c1O[C@H]1[C@@H](O)CC[C@@]4(O)[C@@H](C2)N(CC2CCC2)CC[C@]314 | inactive | 
26 | NC(=O)CI | inactive | 
27 | CCCCCCCCCCCCCC[P+](CCCCCC)(CCCCCC)CCCCCC (tested in a mixture with another compound) | inactive | 
28 | C[C@]12CCC(=O)C(O)=C1CC[C@@H]1[C@@H]2CC[C@]2(C)C(=O)CC[C@@H]12 | inactive | 
29 | CN(C)CCC#N | inactive | 
30 | CCCCCCCCCBr | inactive | 
31 | COC(=O)C(Cl)C(=O)OC | inactive | 
32 | O=c1[nH]cc(N(CCCl)CCCl)c(=O)[nH]1 | inactive | 
33 | C=CC(C)=O | inactive | 
34 | CN1CCc2cc3c(cc2C1O)OCO3 (stereo not given) |  | 46.3 µM (active)
35 | CCc1cccc(C)c1N(C(=O)CCl)[C@@H](C)COC | inactive | 
36 | C=C(C#N)CCC#N | inactive | 
37 | [Cl][Hg][c]1ccccc1 |  | 0.672 µM (active)
38 | O=c1[nH]oc2c1CCNC2 | inactive | 
39 | C[C@@H]1[C@@H]2Cc3ccc(O)cc3[C@@]1(C)CCN2CC1CC1 | inactive | 
40 | O=C(C[C@@H]1NCCC[C@H]1O)Cn1cnc2cc(Br)c(Cl)cc2c1=O | inactive | 

Reference: PubChem BioAssay (EPA / NIEHS)
